Bioassay records as filed in PubChem.
KB-V1 cytotox = qHTS assay for MDR1-selective chemotherapeutics: Primary screen using the drug-selected MDR subline cells KB-V1. KB-V1 MDR cells viability, CellTiter-Glo, 72 h. Potency, µM (doses to about 46.1 µM), most hits filed as cytotoxic. 400,000 tested, 3.4% active. AID 1347076, 2019; note: nearly all actives have a fitted effect of over 60% in size
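KB-V1 MDR subline cells in DMEM (phenol-red free, 10% FBS) exposed to compounds in qHTS concentration series for 72 h at 37 degrees C. Viability read by CellTiter-Glo luminescence; concentration-effect curves fitted after normalization and correction.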
TDP1 cell CPT = qHTS for Inhibitors of human tyrosyl-DNA phosphodiesterase 1 (TDP1): qHTS in cells in presence of CPT | chicken DT40 Tdp1-/-;hTDP1 cells + 20 nM CPT, ATP luminescence, 48 h | Potency, µM (titrated, usually from 46.2 µM), inactives show at the top dose activity change, negative = growth inhibition, hits mostly inhibitors | 420,000 tested, 12% active | AID 686979, 2013; note: nearly all actives have a fitted effect of over 55% in size
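Cell growth measured by CellTiter-Glo luminescence after a minimum 48 h, 37 C compound exposure with 20 nM CPT in Tdp1-knockout DT40 cells stably expressing hTDP1, seeded 400/well; qHTS titration format.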
DT40 TDP1 no CPT = qHTS for Inhibitors of human tyrosyl-DNA phosphodiesterase 1 (TDP1): qHTS in cells in absence of CPT | DT40 Tdp1-/- hTDP1 cells, no CPT, ATP luminescence, 48 h | Potency, µM (highest dose often 46.2 µM), without a hit: at the top dose activity change, negative = growth inhibition, most hits filed as inhibitors | 420,000 tested, 15% active | AID 686978, 2013; note: nearly all actives have a fitted effect of over 55% in size
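Stably hTDP1-transfected Tdp1-null chicken DT40 cells were treated with library compounds minus camptothecin and grown for at least 48 hr at 37 °C, after which cellular ATP was quantified by luminescence.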
HT1080NT lethal = qHTS for induction of synthetic lethality in tumor cells producing 2HG: qHTS for the HT-1080-NT fibrosarcoma cell line; 360,000 tested, 1.6% active; AID 686970, 2013; HT-1080-NT fibrosarcoma viability, CellTiter-Glo ATP luminescence, 48 h; Potency, µM (series often up to 46.1 µM), for inactives: at the highest dose activity, negative = less viability, actives largely listed as cytotoxic;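 note: NT is the 2HG producing partner of a matched IDH1 knockdown line; 0% = DMSO-treated cells and -100% = media-only wells without cells; nearly all actives have a fitted effect of over 55% in size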
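750 cells/well, RPMI + 5% FBS; 2 h settle, compound pin-transfer, 48 h at 37 degrees C. CellTiter-Glo 10 min RT, luminescence. Normalized to DMSO and media-only wells.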
KB-3-1 cytotox = qHTS assay for MDR1-selective chemotherapeutics: Primary screen using the parental adenocarcinoma cell KB-3-1; KB-3-1 viability, CellTiter-Glo ATP luminescence, 72 h; Potency, µM (titrated, usually from 46.1 µM), most hits filed as cytotoxic; 400,000 tested, 1.4% active; AID 1347075, 2019; note: nearly all actives have a fitted effect of over 60% in size
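KB-3-1 parental drug-naive adenocarcinoma cells in DMEM/10% FBS, incubated 72 h at 37 C with pin-transferred compounds across a concentration series. Viability by CellTiter-Glo luminescence; concentration-response curves fitted after normalization.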
HT1080 IDH1KD tx = qHTS for induction of synthetic lethality in tumor cells producing 2HG: qHTS for the HT-1080-IDH1KD cell line. HT-1080 IDH1 knockdown viability, ATP luminescence, 48 h. Potency, µM (series often up to 46.1 µM), for inactives: top-dose activity, negative = toxicity, hits mostly cytotoxic. 360,000 tested, 2% active;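 note: 0% = DMSO wells and -100% = cell-free medium wells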
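Cytotoxicity counter-line: IDH1KD HT-1080, 48 h, CellTiter-Glo. Curves classed by r2, magnitude and activity.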
Active calls of the source: *; i = inactive; ? = inconclusive; . = no result shown; ! = repeats disagree; [ ] = dose if it differs, or a comment. Only some compounds are listed: those with a hit (about 19% of all), similar ones and a draw of the others. Calls come from the whole dose curve; as a rule, active = well fitted curve in the direction sought with a large enough effect; inconclusive = small, poorly fitted or top-dose-only effect, or another doubt; inactive = no such curve, though single readings can be large; an effect the other way counts as inactive or inconclusive. Unless noted, % is set by controls: 0 for no effect and ±100 for the full control effect; potency is the fitted concentration of half-maximal effect.

SMILES	KB-V1 cytotox	TDP1 cell CPT	DT40 TDP1 no CPT	HT1080NT lethal	KB-3-1 cytotox	HT1080 IDH1KD tx
COc1ccc([C@H]2N[C@]3(CCCN(Cc4ccc(Br)cc4)C3=O)[C@H]3C(=O)N(Cc4ccccc4)C(=O)[C@@H]23)cc1	i	?	14.6µM*	-20.3%	i	-22.4%
COCCn1c(=O)c(-c2ccc(Cl)cc2)nc2cnc(N3CCNCC3)nc21	.	6.51µM*	11.6µM*	.	.	.
COc1ccc(C(C)=O)cc1COc1cccc2cccnc12	i	-3.8%	?	2.9%	i	-0.6%
Cc1c(C(=O)N(C)C)sc2c1c(=O)n(-c1ccc(Cl)cc1)c(=O)n2CC(=O)C(C)(C)C	.	-18.6%	?	.	.	.
CCN(CC)CCNC(=O)c1cnn(-c2ncc3c(n2)-c2ccc(OC)cc2CC3)c1C	.	17.8%[9.04 µM]	-17.3%	.	.	.
CCCCCn1c(=O)[nH]c2cc(C(=O)N3CCN(CC)CC3)ccc2c1=O	i	-26.5%	-22.7%	1.9%	i	2.4%
CC(C)N(Cc1ccccc1)C(=O)Cn1ncc2c3ccccc3n(Cc3ccccc3)c2c1=O	i	?	18.4µM*	.	i	.
Cc1ccc(S(=O)(=O)NCC(c2ccc3c(c2)OCO3)N2CCN(c3ccccc3)CC2)cc1 (configuration not stated)	i	?	?	-4.3%	i	-6.9%
CCOC(=O)C1C2C=CC3(CN(Cc4cccs4)C(=O)C13)O2 (configuration not stated)	i	?	20.6µM*	20.4%	i	25.4%
CCOC(=O)C1CCN(C(=O)CN2c3ccc(C(C)C)cc3-c3ccccc3S2(=O)=O)CC1	i	20.6µM*	?	.	i	.
O=c1cc(CN2CCN(c3ccccc3F)CC2)c2cc(O)c(-c3ccccc3)cc2o1	i	?	6.51µM*	20.4%	i	8.9%
COc1ccc(CNc2ncnc3nc[nH]c23)cc1	i	14.1µM*	14.1µM*!	1.2%	i	-4.7%
CC(NS(=O)(=O)c1ccc2ccccc2c1)c1ccccn1 (configuration not stated)	i	1.2%	-3.2%	-4.5%	i	-0.4%
CCOc1cc(C(=O)Nc2cccc3cccnc23)cc(OCC)c1OCC	i	?	-102.3%	.	i	.
CCn1c(NC(=O)C2CCCCC2)nc2ccccc21	?	18.4µM*	13µM*	-11.3%	?	-26.3%
COC(=O)c1cc(NC(=O)c2cc3sccc3n2Cc2ccc(Cl)cc2)cc(C(=O)OC)c1	i	?	?	.	i	.
COc1ccc(N2C(=O)/C(=C/c3ccc([N+](=O)[O-])cc3)C=C2c2ccccc2)cc1	?	3.66µM*	2.91µM*	-2.3%	i	-1.5%
CC(=O)c1cccc(OCc2cc(C(=O)N3C[C@@H](C)O[C@@H](C)C3)no2)c1	i	?	-3.0%	15.5%	i	18.1%
O=C(c1csnn1)N1CCC2(CCN(Cc3cc(C(F)(F)F)cc(C(F)(F)F)c3)CC2)CC1	.	?	23.1µM*	.	.	.
CSc1nc2sc3c(c2c2nncn12)CCC3	i	-1.2%	-18.5%	-0.4%	i	0.5%
O=C(COc1ccc(Br)cc1Cl)NCCCN1CCOCC1	i	-29.8%	3.8%	-4.5%	i	-1.5%
COc1ccc(C(=O)NCCCNc2nc3cc(C)cc(C)c3cc2C#N)cc1	?	?	20.6µM*	-16.6%	i	3.3%
O=C(c1ccc(NS(=O)(=O)c2ccc(F)cc2)cc1)N1CCC1	i	-9.4%	-5.2%	2.5%	i	4.2%
CC(=O)N1N=C(c2ccccc2)CC1c1cn(Cc2ccccc2)c2ccccc12 (configuration not stated)	14.6µM*	18.4µM*	?	?	?	?
CCN1CCC(N(Cc2cccc(OC)c2)C(=O)Nc2cccc(C)c2C)CC1	i	?	23.1µM*	.	i	.
SMILES	KB-V1 cytotox	TDP1 cell CPT	DT40 TDP1 no CPT	HT1080NT lethal	KB-3-1 cytotox	HT1080 IDH1KD tx
O=C(Nc1ccc(OC(F)F)cc1)c1nc(SCc2ccccc2F)ncc1Cl	i	?	12.6µM*	.	i	.
O=C1CCc2cc(-c3csc(-c4ccc(O)cc4)n3)ccc2N1	i	11.2µM*	3.16µM*	.	i	.
NCCCNc1ccc(Br)cn1	.	1.8%	?	23.3%	.	5.2%
CC(=O)c1cccc(NC(=O)CSc2nc(=O)n(Cc3ccco3)c3c2CCC3)c1	i	-23.1%	?	.	i	.
CCOC(=O)c1c(C)[nH]c(C(=O)NCCc2ccc(OC)c(OC)c2)c1C	?	?	14.6µM*	-24.0%	i	-14.9%
CCn1nc([N+](=O)[O-])c(C(C#N)c2nc3cc(C(F)(F)F)ccc3s2)c(Cl)c1=O (configuration not stated)	?	14.6µM*	23.1µM*	0.631µM*	14.6µM*	0.316µM*
Cc1ccc2nc(CN3CCN(C(=O)Nc4cccc(C)c4C)CC3)oc2c1	i	?	-4.1%	.	i	.
